PubChem BioAssay (Tox21)
A number with no mark means an inactive call. Active and inactive are the calls of the source. The call rests on the fitted dose curve.

What follows are molecules tested against Acetylcholinesterase (Homo sapiens) (UniProt P22303) (assay: Acetylcholinesterase (AChE) small molecule antagonists: enzyme-based qHTS assay (AID 1347397; further: nearly all actives have a fitted effect of over 55% in size)). Conditions: Potency: AChE enzyme activity inhibition; series mostly up to 115 µM; activity change, negative = inhibition: at the top concentration.
From the text: National Center for Advancing Translational Sciences [NCATS]
Division of Preclinical Innovation [DPI]
U.S. Environmental Protection Agency [EPA]
National Institutes of Environmental Health Sciences [NIEHS]
National Toxicology Program [NTP]
U.S. Food and Drug Administration [FDA]
Acetylcholinesterase (AChE) is the primary cholinesterase in the body that hydrolyzes a key neurotransmitter, acetylcholine. Inhibition of AChE activity can lead to neurotoxicity. The known inhibitors include organophosphorous pesticides (OP), chemical warfare agents, drugs, and various phytochemicals.
An enzyme-based assay with the recombinant human AChE and Amplite Colormetric acetylcholinesterase assay kit (AAT Bioquest, Sunnyvale, CA) was used to evaluate the chemicals in the Tox21 10K library that inhibit AChE activity. The assay uses 5, 5-dithiobis-(2-nitrobenzoic acid) (DTNB) to quantify the thiocholine produced from the hydrolysis of acetylthiocholine by AChE.
Tox21 Assay Protocol Summary:
For the enzyme-based AChE assay, recombinant human AChE (50 mU/mL) in 4 uL/well was dispensed into black, clear-bottom 1536-well plates using a Multidrop Combi dispenser (Thermo Scientific, MA). Then, 23 nL of compound or DMSO (vehicle control) was transferred into the assay plates by a Pintool Station (Wako Automation, CA). The plates were incubated for 30 min at room temperature, followed by the addition of 4 uL of colorimetric detection cocktail solution (DTNB, acetylthiocholine) into each well using a Flying Reagent Dispenser (Beckman Coulter, CA) and then 10 min incubation at room temperature.
On the % scale 0 is the no-effect control and ±100 the full control effect; potency means the concentration at half of the fitted maximal effect.

Acetylcholinesterase (Homo sapiens), sequence (P22303 whole entry, looked up): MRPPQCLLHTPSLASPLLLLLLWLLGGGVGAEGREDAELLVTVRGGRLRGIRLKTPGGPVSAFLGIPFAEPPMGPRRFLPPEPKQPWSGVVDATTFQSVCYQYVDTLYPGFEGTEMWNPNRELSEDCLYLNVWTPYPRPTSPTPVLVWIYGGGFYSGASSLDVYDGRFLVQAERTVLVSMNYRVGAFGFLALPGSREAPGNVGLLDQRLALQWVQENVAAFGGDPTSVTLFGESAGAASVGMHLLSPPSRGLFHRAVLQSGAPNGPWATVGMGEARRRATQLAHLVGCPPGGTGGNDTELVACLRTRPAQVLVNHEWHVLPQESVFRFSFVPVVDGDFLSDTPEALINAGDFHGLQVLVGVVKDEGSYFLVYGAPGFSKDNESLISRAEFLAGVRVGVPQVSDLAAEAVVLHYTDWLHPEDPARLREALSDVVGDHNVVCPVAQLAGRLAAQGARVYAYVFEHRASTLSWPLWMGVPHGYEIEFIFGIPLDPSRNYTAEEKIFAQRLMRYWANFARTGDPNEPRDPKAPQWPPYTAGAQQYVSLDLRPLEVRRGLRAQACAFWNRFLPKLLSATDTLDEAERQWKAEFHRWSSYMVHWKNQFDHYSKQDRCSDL

Row | SMILES | activity change, negative = inhibition | Potency
1 | CC(C)NCC(O)c1ccccc1Cl (stereo not given) | 0.306% [at 53 µM] | –
2 | CNC(=O)Oc1cc(C)cc(C(C)C)c1 | – | 399 nM (active)
3 | CC(=O)[O][Pb]([c]1ccccc1)([c]1ccccc1)[c]1ccccc1 | -2.2% | –
4 | CCCN | 0.67% | –
5 | CCCCCCC[CH2][Sn]([Cl])([Cl])[CH2]CCCCCCC | 0.818% | –
6 | CC1CN1 (stereo not given) | 2.04% | –
7 | Nc1ccccc1-c1ccccc1 | -0.273% | –
8 | CCC(OC(C)=O)C(CC(C)NC)(c1ccccc1)c1ccccc1 (stereo not given) | 0.365% | –
9 | CCC(C)Br (stereo not given) | 0.395% | –
10 | Clc1ccc(C(c2ccc(Cl)cc2)C(Cl)Cl)cc1 | – | inactive
11 | ClC1=C(Cl)[C@]2(Cl)[C@@H]3[C@H]4C[C@H]([C@@H]5O[C@H]45)[C@@H]3[C@@]1(Cl)C2(Cl)Cl | -0.395% | –
12 | CC(Cl)CCl (stereo not given) | 0.273% | –
13 | COP(=S)(OC)Oc1nc(Cl)c(Cl)cc1Cl | 0.886% | –
14 | Nc1cc(Cl)ccc1Cl | 0.282% | –
15 | Oc1cc(Cl)cc(Cl)c1 | 0.27% | –
16 | O=C(Nc1ccc(F)cc1F)c1cccnc1Oc1cccc(C(F)(F)F)c1 | 0.446% | –
17 | CCC(C)Nc1c([N+](=O)[O-])cc(C(C)(C)C)cc1[N+](=O)[O-] (stereo not given) | -0.455% | –
18 | C#CCO | 0% | –
19 | CCCCC(CC)COC(=O)OOC(C)(C)C (stereo not given) | 0.758% | –
20 | CC#C[C@]1(O)CC[C@H]2[C@@H]3C[C@H](C)C4=CC(=O)CC[C@]4(C)[C@H]3CC[C@@]21C | -3.99% [at 53 µM] | –

Row | SMILES | activity change, negative = inhibition | Potency
21 | ClC1=C(Cl)[C@]2(Cl)[C@H]3[C@H]([C@@H]4C=C[C@H]3C4)[C@@]1(Cl)C2(Cl)Cl | – | inactive
22 | FC(F)C(F)(F)OCC(Cn1cncn1)c1ccc(Cl)cc1Cl (stereo not given) | -5.37% | –
23 | O=Cc1ccccc1 | 0.53% | –
24 | O=[N+]([O-])c1cccc2cccc([N+](=O)[O-])c12 | -16.5% | –
25 | Cc1ccc(C)c2ccccc12 | -4.11% | –
26 | CN/C(=N\[N+](=O)[O-])NCc1cnc(Cl)s1 | -0.259% | –
27 | CCCCCON=O | 0.534% | –
28 | CCC1(CC)C(=O)N=C(O)NC1=O | 0.266% | –
29 | Cc1cc2c3c(c1)C(c1ccccc1)=N[C@@H](NC(=O)c1ccncc1)C(=O)N3CC2 | 0.626% | –
30 | c1ccc(Nc2ccc(Nc3ccccc3)cc2)cc1 | 0.409% | –
31 | Cc1cnc2c(C(=O)O)c(Cl)ccc2c1 | -1.29% | –
32 | CCNc1nc(NC(C)C(C)C)nc(SC)n1 (stereo not given) | -2.06% | –
33 | CC(C)=CC1C(C(=O)OC(C#N)c2cccc(Oc3ccccc3)c2)C1(C)C (stereo not given) | -4.02% | –
34 | O=[N+]([O-])c1ccc(Cl)c(Cl)c1Cl | 0.282% | –
35 | OCC(Br)CBr (stereo not given) | 2.6% | –
36 | C[C@]12CC[C@H]3[C@@H](CCC4=CC(=O)CC[C@@H]43)[C@@H]1CC[C@@H]2OC(=O)CCc1ccco1 | -9.06% [at 53 µM] | –
37 | O=S(=O)(O)F | 0.245% | –
38 | O=C(N[C@H]1N=C(c2ccccc2F)c2cccc3c2N(CC3)C1=O)c1cc2ccccc2[nH]1 | -0.688% [at 53 µM] | –
39 | Nc1nc(N)c(N)c(N)n1 | 0.809% | –
40 | C[C@H]1[C@H](c2ccc(Cl)cc2)SC(=O)N1C(=O)NC1CCCCC1 | -0.397% | –
